According to PubChem BioAssay (NCI):
The panel holds about 83,000 compounds, 20% with a hit somewhere; the sample as a whole holds those more often.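 48-hour exposure, single concentration, 96-well plates; percent growth endpoint where 0 means no net growth. Active: below 10.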 Calls of active or inactive are those of the source.

Assays:
Experiment in all cases: NCI-60 one-dose screen, 48 h (100 = growth as untreated, 0 = no growth, -100 = all killed)
Settings in all cases: 10 µM unless noted
HCT-15 colon = tested on: HCT-15 colon
HT29 colon = tested on: HT29 colon
SNB-75 CNS = tested on: SNB-75 CNS
SNB-19 CNS = tested on: SNB-19 CNS
U251 CNS = tested on: U251 CNS
PC-3 prostate = tested on: PC-3 prostate
UACC-62 melanoma = tested on: UACC-62 melanoma
LOX IMVI melanoma = tested on: LOX IMVI melanoma
SK-MEL-28 melanoma = tested on: SK-MEL-28 melanoma
SK-MEL-5 melanoma = tested on: SK-MEL-5 melanoma

Structure (SMILES) | growth (HCT-15 colon) | growth (HT29 colon) | growth (SNB-75 CNS) | growth (SNB-19 CNS) | growth (U251 CNS) | growth (PC-3 prostate) | growth (UACC-62 melanoma) | growth (LOX IMVI melanoma) | growth (SK-MEL-28 melanoma) | growth (SK-MEL-5 melanoma)
O=C(c1cc2ccccc2o1)c1nn(-c2ccccc2)/c(=N/N=Cc2cn(-c3ccccc3)nc2-c2cc3ccccc3oc2=O)s1 | 87.8% (inactive) | 107% (inactive) | 97.2% (inactive) | 101% (inactive) | 83.1% (inactive) | 93% (inactive) | 97.2% (inactive) | 95.6% (inactive) | 114% (inactive) | –
CN1CCN(C(=O)c2ccc(NC(=O)Nc3ccc(-c4nc(N5CCOCC5)c5cccn5n4)cc3)cc2)CC1 | 13.2% (inactive) | 5.74% (active) | -37.7% (active) | 3.27% (active) | 3.91% (active) | 5.5% (active) | -41.3% (active) | -3.2% (active) | -18.4% (active) | –
COc1ccc(/C=C2\COc3ccc(O)c(O)c3C2=O)cc1 | -19.4% (active) | 42.6% (inactive) | 44.4% (inactive) | 42% (inactive) | 12.8% (inactive) | 17.7% (inactive) | 4.68% (active) | -63.9% (active) | 57.4% (inactive) | –
N#Cc1c(NC(=O)c2ccccc2)sc2c1CCC(=O)C2 | -3.43% (active) | 14.1% (inactive) | -6.39% (active) | 19.1% (inactive) | 13.4% (inactive) | 12% (inactive) | 1.83% (active) | 6.26% (active) | 17.5% (inactive) | –
COc1ccccc1NC(=O)Cn1cc(CN2CCN(c3ccnc4cc(Cl)ccc34)CC2)nn1 | 91.8% (inactive) | 105% (inactive) | 75.2% (inactive) | 93.2% (inactive) | 97.1% (inactive) | 71.8% (inactive) | 83.9% (inactive) | – | 84.1% (inactive) | 73% (inactive)
S=C(Nc1ccc(-c2nc(N3CCOCC3)c3cccn3n2)cc1)Nc1cccnc1 | 18.4% (inactive) | 22.8% (inactive) | 36.5% (inactive) | 32.2% (inactive) | 31.7% (inactive) | 16.4% (inactive) | 25.4% (inactive) | 30.8% (inactive) | 45.9% (inactive) | –
CCCC(=O)NC(c1ccc2c(c1)OCO2)c1ccc2cccnc2c1O (centres undefined) | 35% (inactive) | 25.4% (inactive) | 17.5% (inactive) | 29.5% (inactive) | 14.5% (inactive) | 33.5% (inactive) | -5.34% (active) | – | 34.5% (inactive) | -12.4% (active)
CC(=O)N(N=Nc1ccccc1)c1cccc2ccccc12 | 17.1% (inactive) | 35.2% (inactive) | 129% (inactive) | 106% (inactive) | 81.7% (inactive) | 68.1% (inactive) | 75.3% (inactive) | 76.5% (inactive) | 100% (inactive) | –
COC(=O)c1c2c(c[n+]([O-])c1C)C(=O)C(NCc1ccccc1)=CC2=O | -60.1% (active) | -0.488% (active) | -97.9% (active) | -23.8% (active) | -57.4% (active) | -11.1% (active) | -78.5% (active) | -30.1% (active) | -29.3% (active) | –
Cc1ccccc1Cn1cnc2ccc(-c3cc(NC(=O)c4ccc(NC5CCN(C)CC5)cc4)n[nH]3)cc21 | 102% (inactive) | 56.6% (inactive) | -11.4% (active) | 95% (inactive) | 75.9% (inactive) | 68.8% (inactive) | 73.2% (inactive) | – | 92.2% (inactive) | 79.3% (inactive)
CO[C@H]1/C=C(/C)CCC[C@H](C)[C@H](O)[C@@H](C)C(=O)C(C)(C)[C@@H](O)CC(=O)O[C@@H]1/C(C)=C/c1csc(C)n1 | 16.3% (inactive) | -4.27% (active) | -32.1% (active) | 31.2% (inactive) | 15.4% (inactive) | 26.6% (inactive) | 36.8% (inactive) | 14.3% (inactive) | 39.6% (inactive) | –
Fc1ccc(-c2nn(-c3ccccc3)cc2-c2nc3ccccc3o2)cc1 | 33.9% (inactive) | 99.6% (inactive) | 119% (inactive) | 67.3% (inactive) | 33.4% (inactive) | 51.6% (inactive) | 74.9% (inactive) | 24.7% (inactive) | 108% (inactive) | –
COc1cccc(/C=C/C(=O)c2cc3c(N)c(C(=O)Nc4ccccc4)sc3nc2C)c1 | -35.1% (active) | -7.47% (active) | 3% (active) | -3.91% (active) | -52.9% (active) | 41.7% (inactive) | 20.2% (inactive) | -83.2% (active) | 50.4% (inactive) | –
COC(=O)c1c2c(c(C)[n+]([O-])c1C)C(=O)C(NCc1ccc(Cl)cc1)=CC2=O | 39.6% (inactive) | 9.34% (active) | 131% (inactive) | 84.4% (inactive) | 57.2% (inactive) | 33.5% (inactive) | 6.15% (active) | 45.8% (inactive) | 95.7% (inactive) | –
CS(=O)(=O)c1cccc(-c2c(-c3cccc(OS(N)(=O)=O)c3)nc3sccn23)c1 | 104% (inactive) | 107% (inactive) | 70.8% (inactive) | 97.5% (inactive) | 100% (inactive) | 106% (inactive) | 94% (inactive) | 95.6% (inactive) | 112% (inactive) | –
COC(=O)/C=C1/SC(=Nc2ccc(C)cc2)N(CCc2c[nH]c3ccc(O)cc23)C1=O | 14.7% (inactive) | 90.9% (inactive) | 52% (inactive) | 51.8% (inactive) | 34.7% (inactive) | 39% (inactive) | 42.2% (inactive) | -17.8% (active) | 48.4% (inactive) | –
O=c1oc2ccccc2cc1C1=NN=C(SCc2ccccc2)SC1 | 101% (inactive) | 105% (inactive) | 85.7% (inactive) | 103% (inactive) | 92.2% (inactive) | 94% (inactive) | 101% (inactive) | 99.7% (inactive) | 109% (inactive) | –
Cc1ccc(-c2cc(-c3ccc(Cl)cc3)nc(NC(=O)c3cccnc3)n2)cc1 | 94.5% (inactive) | 109% (inactive) | 99.8% (inactive) | 94.6% (inactive) | 101% (inactive) | 85.5% (inactive) | 76% (inactive) | 95.7% (inactive) | 106% (inactive) | –
O=C(O)CNC1=C(Cl)C(=O)c2ccccc2C1=O | 100% (inactive) | 103% (inactive) | 86.5% (inactive) | 96.5% (inactive) | 91.1% (inactive) | 77.7% (inactive) | 93.6% (inactive) | 84% (inactive) | 113% (inactive) | –
Oc1c(Cl)cc(Cl)c2ccc(Cn3cc(-c4cc(C(F)(F)F)cc(C(F)(F)F)c4)nn3)nc12 | 12.5% (inactive) | 53.4% (inactive) | 62.3% (inactive) | 94% (inactive) | 105% (inactive) | 74.8% (inactive) | 64.8% (inactive) | -10.3% (active) | 46% (inactive) | –
Cc1ccc(S(=O)(=O)N2CCCC2CO)cc1 (centres undefined) | 95% (inactive) | 88.5% (inactive) | 68.1% (inactive) | 98.9% (inactive) | 98.1% (inactive) | 75.6% (inactive) | 104% (inactive) | – | 163% (inactive) | 98.4% (inactive)
CC(C)(C)[Si](C)(C)O[C@H]1C(=O)C=CN2CC=C[C@@H]12 | 104% [100 µM] (inactive) | 106% [100 µM] (inactive) | 91% [100 µM] (inactive) | 89.1% [100 µM] (inactive) | 98.5% [100 µM] (inactive) | 91.9% [100 µM] (inactive) | 85.3% [100 µM] (inactive) | 102% [100 µM] (inactive) | 117% [100 µM] (inactive) | –
CC(=O)Nc1nc2ccc(NS(=O)(=O)c3cccc4c(N(C)C)cccc34)cc2[nH]1 | 72.9% (inactive) | 63% (inactive) | 31% (inactive) | 52.3% (inactive) | 70.2% (inactive) | 60.2% (inactive) | 27.3% (inactive) | 53.6% (inactive) | 57.9% (inactive) | –
COc1ccc(/C=C2\COc3ccc(O)cc3C2=O)c(OC)c1OC | 48.8% (inactive) | 68.5% (inactive) | 83% (inactive) | 80.6% (inactive) | 60.8% (inactive) | 77.1% (inactive) | 78.7% (inactive) | 44.3% (inactive) | 99.2% (inactive) | –
COc1ccc(C(=O)Nc2ncc(Cc3ccc(F)cc3)s2)cc1 | 11.5% (inactive) | 9.92% (active) | 23.9% (inactive) | 31.2% (inactive) | 28.6% (inactive) | 27.6% (inactive) | 30.1% (inactive) | – | 48.7% (inactive) | -4.84% (active)
Cn1cccc1C(=O)C1C(c2cccc([N+](=O)[O-])c2)C2C3CCCCC3CN2C12C(=O)Nc1ccc(Cl)cc12 (centres undefined) | 41.7% (inactive) | 41.9% (inactive) | 37.4% (inactive) | 53.2% (inactive) | 53.8% (inactive) | 35.2% (inactive) | 60.1% (inactive) | 37.3% (inactive) | 83.2% (inactive) | –
